Consider seven compounds from PubChem BioAssay (NCI).

About 83,000 compounds went through this panel and 20% of them were active in at least one assay; those are over-represented in the sample as a whole.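 In brief: 96-well plates, 48 h treatment, single concentration, percent growth endpoint.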 Values without a mark were called inactive. Active and inactive are the calls of the source. The calls were made as follows: active = growth percent below 10; inactive = the rest.

What all share (test): NCI-60 one-dose screen, 48 h (100 = growth as untreated, 0 = no growth, -100 = all killed)
Common to all, as to conditions: 10 µM unless noted

In assay [1] the test system is SK-MEL-2 melanoma.
Assay [2] concerns EKVX NSCLC.
Assay [3] has as its system SN12C renal.
Assay [4] has as its system UO-31 renal.
The test system of assay [5] is TK-10 renal.
In assay [6] the test system is ACHN renal.
In assay [7] the test system is CAKI-1 renal.
Assay [8] deals with A498 renal.
Assay [9] deals with CCRF-CEM leukemia.
For assay [10], the system named is MOLT-4 leukemia.
Assay [11] deals with SR leukemia.
The test system of assay [12] is RPMI-8226 leukemia.
Assay [13] relates to OVCAR-8 ovarian.
Assay [14] has as its system OVCAR-5 ovarian.
Assay [15] concerns OVCAR-4 ovarian.
Assay [16] concerns SK-OV-3 ovarian.
The subject of assay [17] is IGROV1 ovarian.
In assay [18] the test system is OVCAR-3 ovarian.
Assay [19] has as its system HS 578T breast.
Assay [20] relates to NCI/ADR-RES ovarian.

With `CCCCCCC/C=N/NC(=O)c1ccc(-n2cc(-c3ccccc3)nn2)cc1`, the growth in assay [1] is 98.9%; in assay [2], 90.5%; in assay [3], 93.4%; in assay [4], 71%; in assay [5] it was 110%; in assay [6], 79.1%. Besides, the growth was 75.8% in assay [7]; 90.1% in [8]; 86.3% in [9]; 85.9% in [10]; 79.4% in assay [11]; 94.3% in [12]. Further, the growth in assay [13] was 95.6%; in [14] it was 89.9%; in assay [15] it was 93.1%; in assay [16] it was 87.8%; in assay [17] it was 74.9%; in assay [18], 102%. Moreover, the growth in assay [19] is 91.3%; in assay [20], 86.9%.
Take `Cc1[nH]c(C(=O)Nc2ccc(C(N)=O)cc2OC(C)C)c(Cl)c1Cl`: the growth in assay [1] is 100%; in [2], 86.3%; in [3] it was 99.9%; in assay [4] it was 74.4%; in assay [5], 117%; in assay [6] it was 97.2%. Also, the growth is 105% in assay [7]; 84.3% in assay [8]; 92.5% in assay [9]; 89.2% in [10]; 79.2% in [11]; 90.4% in assay [12]. The growth was 101% in [13]; 98.3% in assay [14]; 98.2% in assay [15]; 96.4% in assay [16]; 95.1% in assay [17]; 105% in assay [18]. The growth in assay [19] is 88.7%; in assay [20], 112%.
Consider `COc1ccc2c(c1)C(c1c[nH]c3ccccc13)(c1c[nH]c3ccccc13)CCO2`, for which the growth in assay [1] is 43.6%; in [2] it was 35%; in assay [3], 50.6%; in [4], 26.1%; in [5], 59.7%; in assay [6], 45%. In addition, the growth in assay [7] was 44%; in assay [8] it was 82.9%; in assay [9] it was 36.7%; in [10], 8.7% (active); in assay [11], 55.9%; in assay [12], 33.3%. Besides, the growth in assay [13] is 61.2%; in assay [14] it was 76.6%; in assay [15] it was 26%; in assay [16] it was 23.9%; in assay [17], 48%; in assay [18], 57.4%. Further, the results for the growth in [19] and in assay [20] were 55.5% and 54.1%, respectively.
With `C#CC(F)(F)[C@]1(O)CCC2C3CCC4=CC(=O)CCC4=C3[C@@H](c3ccc(N(C)C)cc3)C[C@@]21C` (stereo not given in full), the growth in assay [1] is 91.8%; in assay [2], 90.4%; in [3], 104%; in assay [4], 76.3%; in assay [5], 89.7%; in assay [6], 99.4%. Moreover, the growth is 86.4% in assay [7]; 87.9% in assay [8]; 56.7% in assay [9]; 75.4% in [10]; 63.8% in assay [11]; 74.6% in assay [12]. The growth in [13] was 86.7%; in assay [14], 119%; in [15] it was 88.4%; in [16], 87.8%; in assay [17], 99%; in [18], 95.1%. Further, the growth in assay [19] is 89.1%; in assay [20] it was 94.6%.
As to `COc1cc(/C=C/c2cc(/C=C/c3ccc(O)c(OC)c3)n(C(=O)Nc3ccc(C)cc3C)n2)ccc1O`, the growth in assay [1] is -27.2% (active); in assay [2], -14.7% (active); in assay [3], 0.467% (active); in assay [4], -38.7% (active); in assay [5], 15.9%; in [6], 5.29% (active). Also, the growth in [7] is -36.6% (active); in assay [8], -14.7% (active); in assay [9], 1.54% (active); in [10], -20.7% (active); in assay [11] it was -2.07% (active); in assay [12], -16.7% (active). Besides, the growth in [13] is -34.7% (active); in [14], -4.24% (active); in assay [15], 7.87% (active); in assay [16], -63.6% (active); in assay [17], -1.75% (active); in assay [18], -37.3% (active). Also, the figures for the growth in assay [19] and in [20] were -15% (active) and 7.64% (active), respectively.
Turning to `O=C1c2c(c3c4cc(F)ccc4oc3c3[nH]c4ccccc4c23)C(=O)N1O`, the growth in assay [1] is 78%; in assay [2], 62.3%; in assay [3], 28.1%; in [4] it was 8.37% (active); in assay [5], 102%; in [6] it was 0.963% (active). In addition, the growth in assay [7] is 16.9%; in [8] it was -6.56% (active); in [9] it was 5.67% (active); in [10] it was -22.5% (active); in [11], 9.66% (active); in [12], 26.2%. Also, the growth is 50.8% in assay [13]; 100% in [14]; 61.4% in assay [15]; 55.7% in [16]; 25.6% in assay [17]; 25.5% in [18]. Besides, the growth is 65.2% in assay [19] and 45.6% in assay [20].
As to `Cc1ccc(C23CCC(=O)N2CCc2cncn23)cc1` (stereo not given), the growth in [1] was 107%; in assay [2] it was 104%; in [3] it was 99%; in assay [4], 96.8%; in assay [5], 91.7%; in assay [6], 105%. Also, the growth in assay [7] was 107%; in assay [8] it was 96.8%; in [9] it was 95.1%; in assay [10], 104%; in assay [11], 126%; in assay [12], 100%. Also, the growth is 97.2% in assay [13]; 96.3% in assay [14]; 108% in assay [15]; 92.8% in assay [16]; 93.6% in assay [17]; 113% in assay [18]. The growth was 101% in assay [19] and 107% in assay [20].
